Assay outcomes from PubChem.
SW480 rerep = inducers of DNA re-replication in SW480 colon cancer cells | SW480 DNA re-replication, Hoechst DNA content imaging, 48 h | Potency, µM (titrated, usually from 46.1 µM), for the others: top-dose re-replication activation, most hits filed as activators | actives 1.8% (n = 340,000) | AID 624297; note: % of control where 0% means no effect; nearly all actives have a fitted effect of over 55% in size
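Hoechst fluorescence of nuclei (405 nm excitation, 500-530 nm emission) measured by plate-scanning imager after 48 hr compound exposure at 37 C; re-replication scored as increased number of nuclei with elevated intensity.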
Mito fusion yeast = blocks mitochondrial division or promotes mitochondrial fusion | S. cerevisiae fusion-defective mutant growth rescue, CellTiterGlo 48 h | Potency, µM (series often up to 46.1 µM), for the others: at the top dose growth rescue (activation), hits mostly activators | actives 0.23% (n = 320,000); note: % of control where 0% means no effect; nearly all actives have a fitted effect of over 45% in size
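Growth-rescue viability read-out: after 48 h at the non-permissive 37C in glycerol/ethanol YPEG, yeast mitochondrial fusion mutants are measured by CellTiterGlo luminescence; compounds (23 nl pinned per well) restoring growth score as division inhibitors or fusion activators.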
a7 integrin act = activates integrin-mediated alleviation for muscular dystrophy. alpha7betagal myoblasts, beta-gal FDG fluorescence, 48 h. Potency, µM (doses to about 38.3 µM), for inactives: top-dose activation, most hits filed as activators. actives 0.064% (n = 350,000);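 note: 100% = response of the positive control SU9516; nearly all actives have a fitted effect of over 60% in size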
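Alpha7betagal+/- myoblasts (passage 13) were plated 16-24 hr, then exposed to compounds (1:260 dilution of DMSO stock) for 48 hours at 37C. After MPER lysis, β-galactosidase reporter activity was read as FDG fluorescence (ex 480/em 540) after 30 minutes.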
MCF10A rerep = inducers of DNA re-replication in MCF 10A breast cells. MCF 10A DNA re-replication, Hoechst nuclear intensity, 48 h. Potency, µM (series often up to 46.1 µM), without a hit: top-dose activity, positive = re-replication, actives largely listed as activators. actives 2.9% (n = 350,000); note: % of control where 0% means no effect; nearly all actives have a fitted effect of over 50% in size
A-T KAP1 phos = potential ataxia-telangiectasia treatments restoring KAP-1 phosphorylation; F2112 A-T fibroblasts, KAP-1 phosphorylation AlphaLISA; neocarzinostatin DNA damage 30 min before lysis; Potency, µM (titrated, usually from 57.5 µM), inactives show at the top dose activation, usual class: activators; actives 0.19% (n = 320,000); AID 485349; note: % of control where 0% means no effect; nearly all actives have a fitted effect of over 45% in size
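hTERT-immortalized A-T patient fibroblasts (F2112), 500 cells/well in OPTI-MEM, 1% FBS, got compounds for 60 min, then NCS for 30 min at 37C. Lysates were then assayed for phospho-KAP-1 by AlphaLISA (anti-pKAP1 donor, anti-KAP1 acceptor beads), 6 hr at 25C.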
An asterisk follows results filed as active; ? = inconclusive; nt = no result given; [ ] = remark or other dose. The list is not random: actives were taken first. Their share in the collection is about 4.2%. Calls come from the whole dose curve; as a rule, active = well fitted activation curve with a large enough effect; inconclusive = small, poorly fitted or top-dose-only effect; inactive = no such curve, though single readings can be large or run the other way. Potency is the fitted concentration of half-maximal effect.

SMILES	SW480 rerep	Mito fusion yeast	a7 integrin act	MCF10A rerep	A-T KAP1 phos
Nc1ccc2c(c1)[nH]c(=O)c1cc(N)ccc12	nt	nt	22%	nt	nt
Cc1noc(/C=C/N(C)C)c1S(=O)(=O)N1CCc2ccccc21	14%	2%	-15%	18µM*	25µM*
Cc1cc([N+](=O)[O-])cc(/C=N/n2c(C)nc3ccccc3c2=O)c1O	?	10%	-27%	16µM*	-35%
COc1ccc(-c2nn(-c3ccccc3)cc2/C=N/N=C(N)N)cc1OC	?	0%	-51%	?	-1%
CCCCNc1c(-c2ccc(SC(C)CC)c(OC)c2)nc2ccc(C)cn12 (stereo not drawn)	?	-23%	-50%	16µM*	?
CCN(CC(=O)Nc1ccccc1OC)C(=O)COc1ccc(C#N)cc1	-93%	nt	31%	4%	nt
Cc1cc(C)nc(NC(=O)c2ccc([N+](=O)[O-])o2)n1	8.2µM*	-5%	-46%	13µM*	5%
O=C(O)C(Cc1c[nH]c2ccccc12)NS(=O)(=O)c1cccc(Cl)c1Cl (stereo not drawn)	-2%	17%	0%	-11%	2%
Cc1cc(-n2c(C)cc(C(=O)CSc3[nH]c(=O)cc(C(F)(F)F)c3C#N)c2C)no1	3.3µM*	0%	16%	?	-8%
Cc1ccc2oc(-c3cccc(NC(=O)c4cc(-n5cnnc5)ccc4Cl)c3)nc2c1	?	-3%	18%[7.66 µM]	8.2µM*	nt
Cc1cccc(-c2cnn(-c3cccc([N+](=O)[O-])c3)c2N)c1	-140%	-7%	41%	-11%	-4%
CC(C)OC(=O)c1ccc(NC(=O)c2cccc(-n3cnnn3)c2)cc1	-8%	13%	?	5%	0%
CC(C)NC(=O)c1ccc(C2SCC(=O)N2Cc2ccccc2)cc1 (stereo not drawn)	11%	8%	-19%	7.3µM*	?
CCOC(=O)/C(=C/c1cn(C)c2ccccc12)NC(=O)c1ccccc1	-1%	-4%	-27%	1%	1%
O=C(Oc1c(CN2CCOCC2)cc(Cl)c2cccnc12)c1ccccc1F	6.5µM*	3%	0%	18µM*	0%
CC1c2ccccc2-c2ccccc2N1C (stereo not drawn)	1%	nt	0%	3%	nt
O=c1cc(O)c(-c2ccc(Cl)cc2)c(Cl)[nH]1	-9%	0%	14%	-10%	2%
COC(=O)C1CC2(C(=O)OC)CC(C(=O)OC)(CC(C(=O)OC)C2=O)C1=O (stereo not drawn)	14%	nt	18%	-1%	nt
C=C(C)COc1ccc(-c2ncncc2-c2ccc(Cl)cc2)c(O)c1	-4%	-16%	17%	15µM*	27%
CCOC(=O)N1CCc2c(sc(NC(=O)CCS(=O)(=O)c3ccccc3)c2C(N)=O)C1	-10%	-2%	-17%	?	-23%
O=C(O)C1C2CCC(C2)C1C(=O)NCCC1=CCCCC1 (stereo not drawn)	0.52µM*	-14%	?	-4%	-2%
Nc1ccc(N2CCN(c3ccc(Cl)c(Cl)c3)CC2)cc1	-10%	13µM*	-23%	?	-25%
CCc1cc(Cn2nc(-c3ccccc3)cc2C(=O)NCCOC)on1	-43%	1%	-3%	0%	-2%
CCCCCCCCCNC(=O)[C@H](NC(=O)COc1ccccc1)[C@@H]1NC(C(=O)OC)C(C)(C)S1 (stereo partly drawn)	-35%	nt	-1%	6.5µM*	nt
COC(=O)C1=C(C)NC(=S)NC1c1ccc(-c2cccc(Cl)c2)o1 (stereo not drawn)	18µM*	?	6%	?	-3%
SMILES	SW480 rerep	Mito fusion yeast	a7 integrin act	MCF10A rerep	A-T KAP1 phos
O=C(CN1CCC(C(=O)c2ccc3c(c2)OCCO3)CC1)Nc1ccccc1C(F)(F)F	4%	19%	-46%	16µM*	11%
COc1ccccc1NS(=O)(=O)c1ccc(C(=O)N2CC(C)OC(C)C2)cc1 (stereo not drawn)	-6%	0%	-20%	1%	3%
Clc1ncnc2scc(-c3ccccc3)c12	1%	-1%	-69%	0%	-2%
Cc1ccc(S(=O)(=O)N2C[C@H]3[C@H]4C(=O)N(c5ccccc5)C(=O)[C@H]4C[C@H](OC(=O)NCc4ccccc4F)[C@@]3(O)C2)cc1	nt	nt	-9%	nt	nt
Nn1c(SCC(=O)N2CCCC2)nnc1-c1cccs1	nt	nt	9%	nt	nt
N#Cc1ccc(Sc2nc3ccccc3[nH]2)cc1C#N	7%	-1%	10µM*	3%	9%
COC(=O)C(=C/C(C)=C/c1cccnc1)C(=O)OC	?	-18%	-67%	8.2µM*	11%
CCCCCCN1C[C@@H](n2cc(C3CC3)nn2)[C@H](O)C[C@@H]1c1ccc(OC)cc1	nt	nt	3%	nt	nt
O=C(CSc1nc2ccc(Nc3nc(N4CCOCC4)nc(N4CCOCC4)n3)cc2s1)N1CCOCC1	-7%	0%	-22%	?	5%
CCC(CC)c1nn2c(N)c(/C=C3\C(C)=Nc4ccccc43)c(=O)nc2s1	-6%	-1%	-8%	23µM*	-27%
COc1ccc(C(=O)Nc2cccc3c2CCCC3)cc1	?	-5%	-40%	13µM*	4%
COc1ccc(CCNC(=S)NCc2ccc(Cl)c(Cl)c2)cc1OC	1%	-1%	-30%	13µM*	3%
Cc1ccccc1NC(=S)NCc1ccc2c(c1)cc(C)n2C	16µM*	-2%	-31%	?	-2%
Cc1ccc(/C=N/NC(=O)c2csc3c2CCCC3)cc1	?	0%	9%	1.3µM*	-8%
CS(=O)(=O)c1nc(-c2ccc(Br)cc2)cc(-c2ccccc2)c1C#N	3.7µM*	-2%	-19%	5.8µM*	7%
C[C@](N)(Cc1ccc(O)cc1)C(=O)O	-5%	-6%	nt	6%	nt
CCc1nnc(NC(=O)c2ccc(S(=O)(=O)N(CC(C)C)CC(C)C)cc2)o1	18%	16%	-23%	8.9µM*	-3%
Cc1nn(-c2ccccc2)c(N2CCCC2)c1/C=N/NC(=O)c1cc(-c2cccnc2)nc2ccccc12	?	-3%	6%	13µM*	-3%
O=S(=O)(O)c1cc(O)c2c(N=Nc3ccc(Nc4ccccc4)c4c(S(=O)(=O)O)cccc34)cc(S(=O)(=O)O)cc2c1	-1%	nt	nt	-12%	nt
COc1ccc(CN2CCN(C3CCSCC3)CC2CCO)c(C)c1C (stereo not drawn)	5%	9%	16%	?	-2%
